{"source": "ChEMBL document CHEMBL2218924", "about": "“A broad activity screen in support of a chemogenomic map for kinase signalling research and drug discovery” (Biochem J, 2013)", "key": {"[1]": {"target": "T1, Ephrin type-A receptor 3 (Homo sapiens) (UniProt P29320)", "T1 sequence (whole entry)": "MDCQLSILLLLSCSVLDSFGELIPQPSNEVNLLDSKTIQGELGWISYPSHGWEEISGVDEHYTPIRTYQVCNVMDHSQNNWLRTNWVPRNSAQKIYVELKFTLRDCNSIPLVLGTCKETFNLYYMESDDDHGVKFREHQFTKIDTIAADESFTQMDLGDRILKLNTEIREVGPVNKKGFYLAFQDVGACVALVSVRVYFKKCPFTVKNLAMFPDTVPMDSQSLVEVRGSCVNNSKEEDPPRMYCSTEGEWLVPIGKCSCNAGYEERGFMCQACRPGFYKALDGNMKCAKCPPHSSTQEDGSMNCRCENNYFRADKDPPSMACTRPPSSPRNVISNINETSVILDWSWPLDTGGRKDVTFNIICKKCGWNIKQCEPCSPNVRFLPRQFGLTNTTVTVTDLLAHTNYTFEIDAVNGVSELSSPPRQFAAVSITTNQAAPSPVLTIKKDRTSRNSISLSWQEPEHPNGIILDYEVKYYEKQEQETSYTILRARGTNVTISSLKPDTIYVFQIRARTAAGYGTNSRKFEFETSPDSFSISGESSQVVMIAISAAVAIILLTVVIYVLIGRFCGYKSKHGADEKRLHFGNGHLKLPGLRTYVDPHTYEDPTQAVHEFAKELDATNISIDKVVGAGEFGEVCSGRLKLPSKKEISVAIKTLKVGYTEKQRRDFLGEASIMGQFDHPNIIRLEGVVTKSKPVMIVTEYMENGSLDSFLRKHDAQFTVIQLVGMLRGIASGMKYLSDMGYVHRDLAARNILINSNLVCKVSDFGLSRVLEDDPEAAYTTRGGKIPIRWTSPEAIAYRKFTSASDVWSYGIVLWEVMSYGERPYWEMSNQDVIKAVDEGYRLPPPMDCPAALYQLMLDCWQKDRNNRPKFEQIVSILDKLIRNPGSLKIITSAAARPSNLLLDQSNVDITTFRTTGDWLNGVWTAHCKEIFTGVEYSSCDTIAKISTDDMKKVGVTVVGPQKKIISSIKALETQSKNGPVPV", "conditions": "at 10 µM; call rule not given here"}, "[2]": {"target": "Ephrin type-A receptor 4 (Homo sapiens) (UniProt P54764)", "sequence (P54764 whole entry)": "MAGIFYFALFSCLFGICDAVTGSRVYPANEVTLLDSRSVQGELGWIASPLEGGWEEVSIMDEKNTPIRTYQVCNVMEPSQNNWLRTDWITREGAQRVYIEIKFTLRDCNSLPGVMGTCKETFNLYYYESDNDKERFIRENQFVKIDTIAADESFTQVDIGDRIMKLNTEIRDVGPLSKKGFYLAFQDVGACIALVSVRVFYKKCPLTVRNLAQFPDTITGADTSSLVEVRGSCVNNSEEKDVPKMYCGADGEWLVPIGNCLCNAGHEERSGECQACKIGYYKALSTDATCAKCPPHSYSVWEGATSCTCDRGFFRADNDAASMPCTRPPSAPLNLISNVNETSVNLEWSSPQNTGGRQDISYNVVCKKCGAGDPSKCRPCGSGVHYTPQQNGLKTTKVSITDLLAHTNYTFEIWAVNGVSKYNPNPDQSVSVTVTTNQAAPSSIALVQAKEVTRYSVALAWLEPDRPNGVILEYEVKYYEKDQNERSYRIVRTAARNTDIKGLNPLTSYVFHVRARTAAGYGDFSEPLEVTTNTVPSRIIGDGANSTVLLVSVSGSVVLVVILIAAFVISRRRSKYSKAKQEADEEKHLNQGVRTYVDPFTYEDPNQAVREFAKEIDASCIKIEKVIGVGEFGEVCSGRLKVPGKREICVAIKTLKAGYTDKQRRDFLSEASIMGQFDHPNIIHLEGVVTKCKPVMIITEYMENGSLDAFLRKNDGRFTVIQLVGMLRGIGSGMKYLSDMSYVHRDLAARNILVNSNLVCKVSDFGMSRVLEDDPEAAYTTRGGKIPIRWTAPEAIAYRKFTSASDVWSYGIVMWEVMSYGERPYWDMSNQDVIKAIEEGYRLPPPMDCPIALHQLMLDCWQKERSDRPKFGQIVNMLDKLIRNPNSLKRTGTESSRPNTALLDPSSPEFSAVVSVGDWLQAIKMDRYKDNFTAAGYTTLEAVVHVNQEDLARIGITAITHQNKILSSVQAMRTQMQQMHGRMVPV", "conditions": "at 10 µM"}, "[3]": {"target": "Ephrin type-A receptor 7 (Homo sapiens) (UniProt Q15375)", "sequence (Q15375 28-998 limits assumed)": "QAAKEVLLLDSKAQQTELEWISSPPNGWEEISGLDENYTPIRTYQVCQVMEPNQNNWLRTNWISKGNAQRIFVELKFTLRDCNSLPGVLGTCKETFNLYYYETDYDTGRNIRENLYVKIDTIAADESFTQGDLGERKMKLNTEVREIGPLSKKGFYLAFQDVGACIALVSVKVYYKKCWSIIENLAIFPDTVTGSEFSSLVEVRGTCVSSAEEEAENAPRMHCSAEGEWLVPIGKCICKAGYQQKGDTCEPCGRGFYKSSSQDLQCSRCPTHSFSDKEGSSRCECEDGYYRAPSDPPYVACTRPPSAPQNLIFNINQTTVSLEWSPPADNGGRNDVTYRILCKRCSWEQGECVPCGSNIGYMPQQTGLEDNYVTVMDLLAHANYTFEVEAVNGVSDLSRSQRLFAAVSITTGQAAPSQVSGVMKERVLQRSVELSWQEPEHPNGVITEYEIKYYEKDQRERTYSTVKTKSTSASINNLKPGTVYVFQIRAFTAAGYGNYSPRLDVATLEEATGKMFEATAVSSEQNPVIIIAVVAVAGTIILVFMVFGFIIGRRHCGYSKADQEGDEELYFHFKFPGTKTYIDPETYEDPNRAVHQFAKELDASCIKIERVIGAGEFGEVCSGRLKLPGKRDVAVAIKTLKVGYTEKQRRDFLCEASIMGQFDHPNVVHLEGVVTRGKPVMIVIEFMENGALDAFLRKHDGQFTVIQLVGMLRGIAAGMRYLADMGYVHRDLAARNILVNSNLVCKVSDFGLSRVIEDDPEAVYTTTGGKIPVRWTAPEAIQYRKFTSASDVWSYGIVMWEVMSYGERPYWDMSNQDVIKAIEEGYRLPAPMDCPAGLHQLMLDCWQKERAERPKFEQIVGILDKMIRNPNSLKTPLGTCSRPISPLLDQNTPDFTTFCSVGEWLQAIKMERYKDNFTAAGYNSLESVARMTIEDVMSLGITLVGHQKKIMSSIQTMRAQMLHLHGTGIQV", "conditions": "at 10 µM"}, "[4]": {"target": "T2, Ephrin type-B receptor 1 (Homo sapiens) (UniProt P54762)", "T2 sequence (whole entry)": "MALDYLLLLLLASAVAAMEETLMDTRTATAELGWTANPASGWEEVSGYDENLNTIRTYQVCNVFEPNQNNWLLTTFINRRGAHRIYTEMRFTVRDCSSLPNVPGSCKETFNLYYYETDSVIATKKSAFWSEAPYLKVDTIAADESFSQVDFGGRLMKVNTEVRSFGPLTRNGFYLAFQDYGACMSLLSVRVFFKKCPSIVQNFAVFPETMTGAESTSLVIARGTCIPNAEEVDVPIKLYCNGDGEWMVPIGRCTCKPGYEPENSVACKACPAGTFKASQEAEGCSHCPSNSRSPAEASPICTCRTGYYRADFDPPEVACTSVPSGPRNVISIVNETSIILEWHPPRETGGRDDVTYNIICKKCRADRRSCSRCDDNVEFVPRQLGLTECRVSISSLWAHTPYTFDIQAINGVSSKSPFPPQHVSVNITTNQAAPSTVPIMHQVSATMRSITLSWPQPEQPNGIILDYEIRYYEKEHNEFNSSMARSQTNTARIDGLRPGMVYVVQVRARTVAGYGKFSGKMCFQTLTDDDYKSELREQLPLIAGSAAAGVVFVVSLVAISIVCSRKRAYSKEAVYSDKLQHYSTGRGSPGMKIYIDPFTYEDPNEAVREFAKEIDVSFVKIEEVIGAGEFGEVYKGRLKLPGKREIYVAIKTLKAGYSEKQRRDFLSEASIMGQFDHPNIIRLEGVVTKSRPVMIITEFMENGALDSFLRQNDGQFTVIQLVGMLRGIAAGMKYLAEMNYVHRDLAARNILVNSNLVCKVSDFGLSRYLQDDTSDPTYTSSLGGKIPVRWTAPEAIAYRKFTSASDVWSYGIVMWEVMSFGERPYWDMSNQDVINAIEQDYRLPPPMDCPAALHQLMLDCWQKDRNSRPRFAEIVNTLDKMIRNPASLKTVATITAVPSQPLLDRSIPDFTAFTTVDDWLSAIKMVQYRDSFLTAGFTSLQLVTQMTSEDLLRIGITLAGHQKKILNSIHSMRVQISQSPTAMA", "conditions": "at 1 µM"}, "[5]": {"target": "T2, Ephrin type-B receptor 1 (Homo sapiens)", "conditions": "at 10 µM"}, "[6]": {"target": "T3, Ephrin type-B receptor 2 (Homo sapiens) (UniProt P29323)", "T3 sequence (whole entry)": "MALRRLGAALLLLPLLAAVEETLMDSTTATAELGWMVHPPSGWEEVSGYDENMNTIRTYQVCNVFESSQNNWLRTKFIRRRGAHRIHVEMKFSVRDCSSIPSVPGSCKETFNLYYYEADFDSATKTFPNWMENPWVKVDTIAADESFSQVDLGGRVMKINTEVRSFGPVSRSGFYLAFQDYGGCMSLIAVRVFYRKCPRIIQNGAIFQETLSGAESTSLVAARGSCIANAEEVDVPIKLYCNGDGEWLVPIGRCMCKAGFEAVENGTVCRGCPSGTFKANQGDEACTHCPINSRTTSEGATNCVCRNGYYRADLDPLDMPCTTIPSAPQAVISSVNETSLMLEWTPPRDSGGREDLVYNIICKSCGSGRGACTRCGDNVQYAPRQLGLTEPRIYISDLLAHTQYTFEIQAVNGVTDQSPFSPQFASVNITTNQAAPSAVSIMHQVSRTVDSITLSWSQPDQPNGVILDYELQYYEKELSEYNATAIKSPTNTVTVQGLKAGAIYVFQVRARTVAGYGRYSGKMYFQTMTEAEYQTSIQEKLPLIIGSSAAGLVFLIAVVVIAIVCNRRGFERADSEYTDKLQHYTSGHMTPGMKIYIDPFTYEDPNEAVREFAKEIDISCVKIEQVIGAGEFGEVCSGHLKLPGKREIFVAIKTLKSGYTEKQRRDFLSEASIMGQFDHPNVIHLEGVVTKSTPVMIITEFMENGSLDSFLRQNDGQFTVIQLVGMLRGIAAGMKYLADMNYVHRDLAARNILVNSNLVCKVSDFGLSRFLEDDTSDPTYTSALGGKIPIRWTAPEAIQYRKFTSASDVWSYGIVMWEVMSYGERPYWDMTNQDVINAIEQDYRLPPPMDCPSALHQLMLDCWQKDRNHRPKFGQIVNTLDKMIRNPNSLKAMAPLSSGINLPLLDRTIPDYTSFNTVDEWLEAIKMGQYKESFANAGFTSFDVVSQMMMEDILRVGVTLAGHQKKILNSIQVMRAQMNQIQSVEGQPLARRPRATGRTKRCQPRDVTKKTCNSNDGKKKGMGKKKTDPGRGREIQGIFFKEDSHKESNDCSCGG", "conditions": "at 1 µM"}, "[7]": {"target": "T3, Ephrin type-B receptor 2 (Homo sapiens)", "conditions": "at 10 µM"}, "[8]": {"target": "T4, Ephrin type-B receptor 3 (Homo sapiens) (UniProt P54753)", "T4 sequence (whole entry)": "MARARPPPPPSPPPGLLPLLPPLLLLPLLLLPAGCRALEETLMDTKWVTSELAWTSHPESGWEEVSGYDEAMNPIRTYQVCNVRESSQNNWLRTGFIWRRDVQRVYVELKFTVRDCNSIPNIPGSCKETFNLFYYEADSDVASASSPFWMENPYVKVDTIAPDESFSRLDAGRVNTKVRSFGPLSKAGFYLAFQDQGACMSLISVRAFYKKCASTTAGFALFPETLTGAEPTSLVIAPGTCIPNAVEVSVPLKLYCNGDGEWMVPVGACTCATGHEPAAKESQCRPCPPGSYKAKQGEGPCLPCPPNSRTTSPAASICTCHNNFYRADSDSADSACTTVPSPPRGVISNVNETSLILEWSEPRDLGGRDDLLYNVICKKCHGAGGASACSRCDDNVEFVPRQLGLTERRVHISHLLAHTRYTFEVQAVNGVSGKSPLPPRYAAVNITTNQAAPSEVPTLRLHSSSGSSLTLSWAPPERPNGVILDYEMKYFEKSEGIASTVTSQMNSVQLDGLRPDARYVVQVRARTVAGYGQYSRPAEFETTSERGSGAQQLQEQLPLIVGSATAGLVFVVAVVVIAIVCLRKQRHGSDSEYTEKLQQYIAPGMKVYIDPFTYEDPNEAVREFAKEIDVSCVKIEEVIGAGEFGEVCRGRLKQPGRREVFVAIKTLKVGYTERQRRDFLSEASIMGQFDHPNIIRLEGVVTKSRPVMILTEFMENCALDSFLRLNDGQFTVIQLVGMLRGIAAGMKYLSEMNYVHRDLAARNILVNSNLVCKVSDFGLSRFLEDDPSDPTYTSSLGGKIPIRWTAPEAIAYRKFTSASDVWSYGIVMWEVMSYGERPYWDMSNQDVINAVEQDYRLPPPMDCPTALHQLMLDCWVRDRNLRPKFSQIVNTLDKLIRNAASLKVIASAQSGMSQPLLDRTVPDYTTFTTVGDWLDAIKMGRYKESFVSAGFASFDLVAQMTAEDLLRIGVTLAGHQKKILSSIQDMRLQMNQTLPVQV", "conditions": "at 1 µM"}, "[9]": {"target": "T4, Ephrin type-B receptor 3 (Homo sapiens)", "conditions": "at 10 µM"}, "[10]": {"target": "T5, Ephrin type-B receptor 4 (Homo sapiens) (UniProt P54760)", "T5 sequence (whole entry)": "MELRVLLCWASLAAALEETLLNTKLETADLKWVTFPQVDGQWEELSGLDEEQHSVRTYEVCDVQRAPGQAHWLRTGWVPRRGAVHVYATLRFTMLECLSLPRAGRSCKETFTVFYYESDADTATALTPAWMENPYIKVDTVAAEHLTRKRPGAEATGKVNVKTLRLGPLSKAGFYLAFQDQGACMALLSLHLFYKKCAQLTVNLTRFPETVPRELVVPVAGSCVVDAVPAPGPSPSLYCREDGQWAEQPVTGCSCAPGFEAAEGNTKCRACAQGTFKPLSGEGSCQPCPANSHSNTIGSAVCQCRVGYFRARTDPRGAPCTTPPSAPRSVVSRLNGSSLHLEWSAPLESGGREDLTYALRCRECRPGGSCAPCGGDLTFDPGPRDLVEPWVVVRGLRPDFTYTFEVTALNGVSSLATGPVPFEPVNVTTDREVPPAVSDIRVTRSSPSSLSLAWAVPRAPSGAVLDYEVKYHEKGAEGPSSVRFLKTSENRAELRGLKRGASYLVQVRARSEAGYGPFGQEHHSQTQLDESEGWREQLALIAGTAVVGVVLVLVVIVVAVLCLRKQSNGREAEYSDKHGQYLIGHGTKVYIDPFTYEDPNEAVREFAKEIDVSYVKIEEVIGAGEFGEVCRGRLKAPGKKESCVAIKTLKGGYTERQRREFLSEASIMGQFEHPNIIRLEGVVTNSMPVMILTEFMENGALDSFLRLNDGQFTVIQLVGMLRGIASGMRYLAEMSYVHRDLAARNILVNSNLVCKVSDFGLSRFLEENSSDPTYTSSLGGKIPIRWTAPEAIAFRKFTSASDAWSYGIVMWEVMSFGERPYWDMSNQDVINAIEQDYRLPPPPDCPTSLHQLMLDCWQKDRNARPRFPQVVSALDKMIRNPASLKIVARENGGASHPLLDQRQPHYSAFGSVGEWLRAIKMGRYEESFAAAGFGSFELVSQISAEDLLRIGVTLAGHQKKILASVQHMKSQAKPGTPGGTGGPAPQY", "conditions": "at 1 µM"}, "[11]": {"target": "T5, Ephrin type-B receptor 4 (Homo sapiens)", "conditions": "at 10 µM"}, "[12]": {"target": "Receptor tyrosine-protein kinase erbB-4 (Homo sapiens) (UniProt Q15303)", "sequence (Q15303 whole entry)": "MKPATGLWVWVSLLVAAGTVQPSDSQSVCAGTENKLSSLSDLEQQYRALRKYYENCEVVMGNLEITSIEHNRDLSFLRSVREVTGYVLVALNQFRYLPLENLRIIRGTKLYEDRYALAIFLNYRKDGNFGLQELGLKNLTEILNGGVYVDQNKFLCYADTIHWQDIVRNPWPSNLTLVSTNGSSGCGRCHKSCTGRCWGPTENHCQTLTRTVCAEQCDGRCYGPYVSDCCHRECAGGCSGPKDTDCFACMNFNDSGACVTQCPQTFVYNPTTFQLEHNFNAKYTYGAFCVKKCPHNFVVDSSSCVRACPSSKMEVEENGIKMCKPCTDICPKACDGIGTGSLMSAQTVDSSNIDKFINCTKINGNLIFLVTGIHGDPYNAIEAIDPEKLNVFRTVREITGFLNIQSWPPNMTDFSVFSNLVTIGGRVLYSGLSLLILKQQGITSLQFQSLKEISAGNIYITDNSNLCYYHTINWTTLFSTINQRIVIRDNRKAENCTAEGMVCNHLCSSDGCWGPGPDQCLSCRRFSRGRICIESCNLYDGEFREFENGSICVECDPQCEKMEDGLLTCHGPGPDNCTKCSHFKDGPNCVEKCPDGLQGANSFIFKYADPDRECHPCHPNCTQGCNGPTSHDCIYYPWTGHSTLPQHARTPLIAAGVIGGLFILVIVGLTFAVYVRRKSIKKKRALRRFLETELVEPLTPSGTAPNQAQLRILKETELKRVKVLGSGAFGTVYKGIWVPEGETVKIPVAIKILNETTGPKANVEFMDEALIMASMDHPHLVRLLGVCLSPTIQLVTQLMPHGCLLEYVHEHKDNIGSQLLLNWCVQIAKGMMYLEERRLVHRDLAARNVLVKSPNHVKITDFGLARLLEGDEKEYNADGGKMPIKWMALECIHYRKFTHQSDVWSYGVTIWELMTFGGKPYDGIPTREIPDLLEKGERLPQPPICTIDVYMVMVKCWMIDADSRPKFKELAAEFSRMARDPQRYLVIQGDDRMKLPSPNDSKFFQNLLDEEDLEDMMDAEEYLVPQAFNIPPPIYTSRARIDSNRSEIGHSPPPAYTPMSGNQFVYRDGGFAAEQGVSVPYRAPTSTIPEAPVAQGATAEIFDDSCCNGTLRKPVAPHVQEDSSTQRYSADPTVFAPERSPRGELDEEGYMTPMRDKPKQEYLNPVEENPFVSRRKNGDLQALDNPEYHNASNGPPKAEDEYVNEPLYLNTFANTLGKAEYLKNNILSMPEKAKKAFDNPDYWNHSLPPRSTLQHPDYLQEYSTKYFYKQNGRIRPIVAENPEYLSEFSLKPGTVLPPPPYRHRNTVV", "conditions": "at 1 µM"}, "[13]": {"target": "Receptor tyrosine-protein kinase erbB-4 (Homo sapiens) (UniProt Q15303)", "conditions": "at 10 µM"}, "[14]": {"target": "Focal adhesion kinase 1 (Homo sapiens) (UniProt Q05397)", "sequence (Q05397 2-1052 limits assumed)": "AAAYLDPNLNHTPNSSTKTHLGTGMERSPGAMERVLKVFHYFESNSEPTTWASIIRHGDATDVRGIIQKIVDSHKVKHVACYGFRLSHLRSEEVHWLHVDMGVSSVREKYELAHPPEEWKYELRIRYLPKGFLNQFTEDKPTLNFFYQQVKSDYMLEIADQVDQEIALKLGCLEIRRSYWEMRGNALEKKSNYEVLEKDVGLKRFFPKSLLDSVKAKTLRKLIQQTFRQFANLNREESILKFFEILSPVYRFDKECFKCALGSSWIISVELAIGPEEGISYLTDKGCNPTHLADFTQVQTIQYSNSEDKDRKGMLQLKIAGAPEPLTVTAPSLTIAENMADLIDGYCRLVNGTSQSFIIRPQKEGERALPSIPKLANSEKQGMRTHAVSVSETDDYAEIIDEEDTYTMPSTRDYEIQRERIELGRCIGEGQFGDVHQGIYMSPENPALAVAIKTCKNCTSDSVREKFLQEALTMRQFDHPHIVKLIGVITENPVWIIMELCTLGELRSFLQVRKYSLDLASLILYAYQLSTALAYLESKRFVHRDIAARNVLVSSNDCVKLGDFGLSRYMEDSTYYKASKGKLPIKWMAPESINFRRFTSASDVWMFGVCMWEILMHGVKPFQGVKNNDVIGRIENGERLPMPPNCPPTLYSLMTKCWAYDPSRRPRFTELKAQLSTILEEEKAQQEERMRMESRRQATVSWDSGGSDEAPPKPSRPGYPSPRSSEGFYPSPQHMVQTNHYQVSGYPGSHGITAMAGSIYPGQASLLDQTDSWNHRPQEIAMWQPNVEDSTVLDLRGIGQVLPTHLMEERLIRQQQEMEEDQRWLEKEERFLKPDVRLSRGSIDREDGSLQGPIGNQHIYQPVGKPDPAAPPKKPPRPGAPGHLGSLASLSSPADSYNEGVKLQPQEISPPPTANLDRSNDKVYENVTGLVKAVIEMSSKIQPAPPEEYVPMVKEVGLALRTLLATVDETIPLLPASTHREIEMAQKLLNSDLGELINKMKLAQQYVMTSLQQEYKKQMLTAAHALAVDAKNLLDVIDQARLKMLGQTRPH", "conditions": "at 1 µM"}}, "data": [{"smiles": "c1cc(-c2cnn3cc(-c4ccc(OCCN5CCCCC5)cc4)cnc23)ccn1", "values": [{"measurement": "residual activity", "setting": "[1]", "result": 7, "unit": "%"}, {"measurement": "residual activity", "setting": "[2]", "result": 39, "unit": "%"}, {"measurement": "residual activity", "setting": "[3]", "result": 51, "unit": "%"}, {"measurement": "residual activity", "setting": "[4]", "result": 37, "unit": "%"}, {"measurement": "residual activity", "setting": "[5]", "result": 0, "unit": "%"}, {"measurement": "residual activity", "setting": "[6]", "result": 25, "unit": "%"}, {"measurement": "residual activity", "setting": "[7]", "result": 0, "unit": "%"}, {"measurement": "residual activity", "setting": "[8]", "result": "118% (inactive)"}, {"measurement": "residual activity", "setting": "[9]", "result": 117, "unit": "%"}, {"measurement": "residual activity", "setting": "[10]", "result": 20, "unit": "%"}, {"measurement": "residual activity", "setting": "[11]", "result": -1, "unit": "%"}, {"measurement": "residual activity", "setting": "[12]", "result": 129, "unit": "%"}, {"measurement": "residual activity", "setting": "[13]", "result": 100, "unit": "%"}, {"measurement": "residual activity", "setting": "[14]", "result": 123, "unit": "%"}]}]}
